# LGR2 antag – inhibitors of bursicon-induced Drosophila LGR2 receptor cAMP signaling; HEK293 LGR2, CRE-luciferase, bursicon-stimulated, 4 h; inhibition, % at 9.99 µM; 380,000 compounds, 0.35% hits; AID 720647;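 active = drop in luminescence signal, shown as inhibition above about 50% in the replicate tests, limit read from the data, passing the limit was not always enough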;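 note: agonist challenge used bursicon conditioned medium at about half maximal strength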
# TROY NFkB inh – blocks TROY-dependent signaling in reporter cells | Q293 LMP1-TROYcd NF-kB luciferase reporter, 4 h | inhibition, % at 10 µM | AID 1347056 | 360,000 compounds, 0.98% hits;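 active = compounds whose plate-normalised and pattern-corrected inhibition of the luciferase reporter signal at the single screening dose is 50% or more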
# PAX8 reporter – lowers PAX8-driven luciferase in RMG-I cells | RMG-I TPO-luciferase reporter, SteadyGlo, 24 h | inhibition, % at 12.6 µM | 360,000 compounds, 1.2% hits;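 active = mean replicate inhibition at least 60% with every replicate also reaching 60%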;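 note: luciferase light reporting Pax8 driven TPO promoter activity; plate controls were median of neutral control wells for no effect and mitoxantrone controls for full effect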
# EWS-Fli block – blocks EWS/Fli oncoprotein-driven transcription | AID 651661 | A673 NR0B1-luciferase reporter, viability-normalised | 350,000 compounds, 0.67% hits | inhibition, % at 12.6 µM;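 active = mean inhibition of at least 50% after viability correction, with every replicate also passing that limit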;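 note: firefly luciferase signal divided by Alamar Blue viability fluorescence both relative to DMSO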
# TWEAK Fn14 block – inhibitors of TWEAK-Fn14 interaction signaling; AID 1159606; inhibition, % at 10 µM; TWEAK-stimulated Fn14 reporter cells, luciferase luminescence, 8 h; 360,000 compounds, 2% hits; in the data active = inhibition above about 50%
# Starred values were filed as active, the others as inactive; ? = inconclusive; nt = no result given; ! = not active in a repeat. Hits are enriched below; roughly 2.8% of the tested compounds scored in any of these assays.
SMILES,LGR2 antag,TROY NFkB inh,PAX8 reporter,EWS-Fli block,TWEAK Fn14 block
Cc1ccc(-n2c(-c3cnccn3)n[nH]c2=S)c(Br)c1,14.1,7.3,14.1,2.0,-9.4
O=C(CCN1C(=O)/C(=C/c2ccccc2)SC1=S)NCCCN1CCOCC1,6.7,-17.0,-2.3,-16.5,12.6
CN(C)S(=O)(=O)N1CCC(Oc2ccc(C(=O)NC3Cc4ccccc4C3)cc2)CC1,-13.2,26.7,-10.9,-22.7,52.3*
Cc1noc(C)c1S(=O)(=O)Nc1ccc2c(c1)C(=O)N([C@@H](C)CO)C[C@@H](C)[C@H](CN(C)S(=O)(=O)c1c(C)noc1C)OCCCC[C@@H](C)O2,-3.5,nt,4.8,-1.8,nt
CC(C)NC(=O)N[C@@H]1C=C[C@H](CC(=O)NCCCN(C)C)O[C@H]1CO,-7.8,nt,-4.5,2.8,nt
C[C@H]1CN([C@@H](C)CO)C(=O)c2cccc(NS(=O)(=O)c3ccc(F)cc3)c2O[C@H]1CN(C)Cc1ccc(C(F)(F)F)cc1,-4.1,nt,22.6,-5.2,nt
COc1ccc(-c2cc(=O)oc3cc(OC(=O)C4CCCCC4)ccc23)cc1,10.8,21.7,2.2,-11.8,53.9*
O=C(Cn1ncc(Cl)c(Cl)c1=O)NC1CCS(=O)(=O)C1 (stereo not given),-7.6,-8.1,27.0,1.0,-13.2
N#Cc1cccc(-c2ccc(C3[C@@H]4CN(C(=O)C5CC5)C[C@H]3N4)cc2)c1 (stereo not given in full),89.1*!,nt,98.0*!,-2.9,nt
Cc1cc(C(=O)COC(=O)c2ccc[nH]c2=O)c(C)n1C1CC1,2.9,19.4,-95.2,-37.9,30.7
Nc1nc(SCC(=O)C23CC4CC(CC(C4)C2)C3)n[nH]1,nt,nt,nt,nt,72.0*
Nc1c(C(=O)Nc2nccs2)sc2nc(-c3cccs3)cc(C(F)(F)F)c12,nt,-5.5,nt,nt,-10.1
COc1ccc(C(=O)Sc2ccc(Cl)cc2)cc1OC,nt,5.3,nt,nt,57.4*
C[C@@H]1CN([C@H](C)CO)S(=O)(=O)c2ccc(C#CCN(C)C)cc2O[C@H]1CN(C)Cc1ccc2c(c1)OCO2,1.6,nt,nt,13.4,nt
O=C(C#Cc1cccc([N+](=O)[O-])c1)c1ccccc1,nt,63.1*,nt,nt,66.3*
O=C(CSc1nc2ccccc2s1)NCCOc1ccccc1,nt,-52.8,92.8*,-32.4,-27.2
COc1ccc(C(=O)n2c(N)nc3ccccc32)cc1OC,-36.7,-58.0,-81.3,-123.9,7.0
C[C@@H]1CN([C@H](C)CO)C(=O)c2cccc(NC(=O)Nc3ccc(C(F)(F)F)cc3)c2O[C@H]1CN(C)CC1CC1,-4.5,nt,78.1*,2.7,nt
COc1cccc(CNc2ccc(C)c(Cl)c2)c1,-27.3,-32.1,-15.8,-39.9,-10.0
O=C(CN1CCOCC1)N[C@H]1CC[C@@H](CCn2cc(C3CCCCC3)nn2)O[C@@H]1CO,-2.9,nt,nt,nt,nt
Cc1cc(C)c(C#N)c(Sc2nc(C)c([N+](=O)[O-])c(C)c2C#N)n1,?,49.4,44.8,8.9,82.0*
C[C@H]1CN([C@@H](C)CO)C(=O)Cc2cc(N(C)C)ccc2O[C@H]1CN(C)Cc1ccc(C(=O)Nc2ccccc2N)cc1,-22.7,nt,nt,nt,nt
O=C(CCN1C(=O)/C(=C/c2ccccc2F)SC1=S)NCCCN1CCOCC1,-3.9,6.1,8.8,-3.9,50.4*
COc1cccc(C(=O)NN2c3ccccc3CCc3ccccc32)c1,16.0,-9.3,67.4*,9.0,-14.2
Cc1cc(C(=O)COC(=O)c2ccco2)c(C)n1Cc1ccco1,91.5*,84.4*,-131.2,-8.7,93.4*
SMILES,LGR2 antag,TROY NFkB inh,PAX8 reporter,EWS-Fli block,TWEAK Fn14 block
O=C(CSc1nc2nc(-c3cccs3)cc(C(F)(F)F)c2c(=O)[nH]1)Nc1ccc(F)c(F)c1,3.9,48.8,13.6,28.5,69.8*
CCN1C(=O)c2cccc3c(S(=O)(=O)N(C(=O)c4cccnc4)c4ccc(OC)cc4)ccc1c23,27.1,32.7,13.6,nt,62.5*
COc1ccccc1N(C(=O)CCl)c1cn(C(C)=O)c2ccccc12,47.5,-12.6,114.3*,28.4,73.0*
O=C(C[C@@H]1CC[C@H]2[C@@H](COC[C@H](O)CN2Cc2ccc(Oc3ccccc3)cc2)O1)N1CCN(c2ccccc2)CC1,4.8,nt,63.8*,28.4,nt
Cc1nn(-c2ccccc2Cl)c(Cl)c1/C=N/Nc1nc2ccccc2s1,72.0*,95.4*,2.1,nt,108.1*
Cc1ccc(S(=O)(=O)N(C)C[C@@H]2Oc3ccc(NS(=O)(=O)c4cccs4)cc3C(=O)N([C@H](C)CO)C[C@H]2C)cc1,-5.7,nt,-0.2,-24.7,nt
C[C@H]1CCCCO[C@H](CN(C)S(=O)(=O)c2cn(C)cn2)[C@@H](C)CN([C@@H](C)CO)C(=O)c2cc(NC(=O)Nc3ccccc3)ccc2O1,-5.9,nt,-8.3,-3.4,nt
O=C(C[C@H]1CC[C@@H](NS(=O)(=O)c2ccccc2)[C@H](CO)O1)NCc1ccccc1F,-3.4,nt,11.6,-0.8,nt
O=C(Nc1ccc2c(c1)OCCO2)NC1(C(F)(F)F)Oc2ccccc2O1,?,28.1,-77.5,41.5,88.6*
Cc1cccc2sc(NNC(=O)c3ccc(S(=O)(=O)N4CC(C)CC(C)C4)cc3)nc12 (stereo not given),46.1,51.0*,nt,50.0,63.8*
CCCNC(=O)N1CC2(C1)CN(C(=O)CC)[C@H](CO)c1c2c2ccc(OC)cc2n1C,-10.4,nt,nt,0.2,nt
O=C(CCCOc1ccccc1)N1CCN(c2ccccn2)CC1,nt,29.6,nt,nt,70.5*
O=C(O)C[C@H]1C[C@H]2c3cc(NC(=O)NC4CCCCC4)ccc3O[C@H]2[C@@H](CO)O1,7.0,nt,-13.0,3.4,nt
CNc1cncc(-c2cc(OC)ccc2OC)n1,1.8,9.4,-7.7,-6.6,-0.5
COC(=O)[C@]12CCCCC=C1N(Cc1cccc3ccccc13)C(=O)[C@H](CC(=O)N1CCN(C(=O)c3ccco3)CC1)C2,31.4,31.4,92.4*,0.0,17.3
Cc1ccc(S(=O)(=O)Nc2ccc3c(c2)C(=O)N([C@@H](C)CO)C[C@H](C)[C@@H](CN(C)Cc2ccc(C(F)(F)F)cc2)OCCCC[C@H](C)O3)cc1,23.8,nt,79.8*,14.9,nt
CCCc1nnc(NC(=O)c2nc(S(=O)(=O)Cc3ccc(C)cc3)ncc2Cl)s1,-14.7,62.0*,21.2,nt,95.0*
O=C(NCC[C@@H]1CC[C@H](NC(=O)C2CC2)[C@@H](CO)O1)c1cnccn1,-4.1,nt,-3.9,7.4,nt
C[C@@H](C(=O)Nc1ccc2c(c1)OCCO2)n1c(=O)[nH]c2ccccc2c1=O,16.2,83.7*,-91.8,nt,94.3*
CO[C@@H]1CN(C)C(=O)c2cc(NC(=O)C3CCC3)ccc2OC[C@@H](C)N(Cc2nccs2)C[C@@H]1C,-9.5,nt,4.3,1.6,nt
C[C@@H]1CCCCO[C@H](CN(C)Cc2ccc(Cl)c(Cl)c2)[C@@H](C)CN([C@H](C)CO)C(=O)c2cc(NC(=O)Nc3ccc(F)cc3)ccc2O1,-17.2,nt,22.0,0.2,nt
Cc1ccc(S(=O)(=O)N(C(=O)c2ccncc2)c2ccc3oc4c(c3c2)CCCC4)cc1[N+](=O)[O-],-2.0,54.0*,11.1,19.7,29.5
CO[C@H]1CN(C)C(=O)c2cc(NC(=O)Nc3cc(Cl)cc(Cl)c3)ccc2OC[C@@H](C)NC[C@H]1C,-17.1,nt,nt,4.0,nt
O=C(C1CC1)N1CC(=O)N2[C@H](CO)[C@H](c3ccc(C#Cc4cccc(F)c4)cc3)[C@@H]2C1,-1.0,nt,-6.6,-4.4,nt
Cc1ccccc1-c1cnc2c(c1)C(=O)N([C@@H](C)CO)C[C@@H](C)[C@H](CN(C)CC1CCOCC1)O2,-3.4,nt,nt,-5.5,nt

# Screening results as filed in PubChem BioAssay.
